Our source for the composite z-score, z-score and composite Z-score values is PubChem BioAssay.

The source made the active and inactive calls.

Assay [1] relates to Human papillomavirus type 1a protein E7 (residues 44-93). Briefly: HPV1a E7 fragment binders on microarrays, primary screen, biochemical, small-molecule microarray, residues 44-93, 635 nm fluorescence (AID 1108).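 Note: E7 fragment applied at 1 µg/mL in TBST for 1 h at 4 C; score combines spot fluorescence with its signal to noise ratio.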 The note with it: small-molecule microarray binding, fluorescence 635 nm; higher = more signal.
A short description of assay [2]: modulators of HCV replicon luciferase signal, primary screen, HCV replication inhibitor project, Huh7 cells, luciferase reporter (AID 1109).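 Note: huh7 hepatoma cells harbouring a luciferase neomycin HCV replicon reporter; luciferase luminescence as measure of HCV replicon replication; test concentration not given here.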 To be noted: 48 h, higher = more signal. On the technique in general: Replicon systems follow genome replication, usually without infectious particles.
Assay [3] has as its target Left-right determination factor 2 (Homo sapiens) (UniProt O00292). Briefly: LEFTY2 binders on small-molecule microarrays, primary screen, biochemical, small-molecule microarray, 635 nm fluorescence scan (AID 1110). The note with it: LEFTY2 binding, higher = more signal.
Assay [4] has as its target Calmodulin-1 (Homo sapiens) (UniProt P0DP23). Briefly: CALM1 binders on microarrays, EGTA buffer, profiling panel, biochemical, small-molecule microarray, Cy5-labelled CALM1 (AID 1111).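 Note: labelled calmodulin applied in Tris saline Tween buffer holding calcium plus EGTA and DTT.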 The note with it: Cy5-CALM1 binding fluorescence, higher = more signal.
Assay [5] shares this target. Briefly: calcium-bound CALM1 binders on microarrays, profiling panel, artefact control for SMM control-protein annotation, biochemical, small-molecule microarray, Cy5-labelled CALM1, plus calcium (AID 1112).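 Note: score merges spot fluorescence with signal to noise from triplicate slides.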 The note with it: Cy5-CALM1 binding fluorescence, higher = more signal.
Assay [6] in a line: small-molecule microarray binders of probe aWnt5a, primary screen, biochemical, biotinylated probe, 635/667 nm fluorescence (AID 1113).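 Note: score merges 667 nm fluorescence intensity with signal-to-noise per printed feature.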 To be noted: higher = more signal.
Assay [7] in a line: small-molecule microarray binders of probe aShh, primary screen, biochemical, biotinylated probe, 635/667 nm fluorescence (AID 1114).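 Note: probe is biotin-labelled aShh protein from a stem cell growth factor screen; measures binding of labelled protein to compounds printed on the slide; score merges feature fluorescence at 667 nm with signal-to-noise.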 The note with it: higher = more signal.
The nature of assay [8]: small-molecule microarray binders of probe aNog, primary screen, biochemical, biotinylated probe, 635/667 nm fluorescence (AID 1115).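 Note: probe is biotinylated aNog protein used at 0.15 µg/mL for 1 h at 4 C; z-score combines 667 nm fluorescence of each spot with its signal to noise.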 The note with it: higher = more signal.
Assay [9] concerns the target Torsin-1A-interacting protein 1 (Homo sapiens) (UniProt Q5JTV8). The experiment in a line: LAP1 binders from COS7 cell lysate, primary screen, small-molecule microarray, 635/667 nm fluorescence (AID 1116). To be noted: COS7-hLAP1 lysate binding, 635 nm fluorescence, higher = more signal.
Assay [10] deals with Alpha-bungarotoxin (Bungarus multicinctus) (UniProt P60615). Briefly: alpha-bungarotoxin binders on microarray, profiling panel, artefact control for SMM control protein annotation, biochemical, small-molecule microarray, Alexa647 label, 635/667 nm fluorescence (AID 1117). The note with it: alpha-BTX-A647 binding fluorescence, higher = more signal.
A further assay has as its target Albumin (Bos taurus) (UniProt P02769). Briefly: bovine serum albumin binders on microarray, profiling panel, artefact control for SMM control protein annotation, biochemical, small-molecule microarray, Alexa647 label, 635/667 nm fluorescence (AID 1118).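 Note: score merges 667 nm emission intensity and signal-to-noise per printed compound spot.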 The note with it: BSA-A647 binding, fluorescence 635 nm, higher = more signal.
The nature of assay [11]: small-molecule microarray binders of probe aXIP, primary screen, biochemical, NeuroSMM set, 635/667 nm fluorescence (AID 1119).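 Note: probe is the protein aXip251-270 applied at 1 µg/mL to compound-printed slides; binding of probe to printed compounds measured as 667 nm fluorescence plus signal to noise.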 To be noted: higher = more signal, called active from +8 up or from −8 down.
A short description of assay [12]: small-molecule binders of probe aNOTCH3, primary screen, biochemical, small-molecule microarray, 635/667 nm fluorescence (AID 1120).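 Note: probe is a biotin-tagged antibody raised against NOTCH3 rather than NOTCH3 protein; score merges spot fluorescence near 667 nm with spot signal to noise.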 The note with it: higher = more signal.
Assay [13] is described as follows: small-molecule binders of probe aNOTCH2, primary screen, biochemical, small-molecule microarray, 635/667 nm fluorescence (AID 1121).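 Note: score merges feature fluorescence read at 667 nm with its signal to noise.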 The note with it: higher = more signal.
For assay [14], the target named is Carbonic anhydrase 2 (Homo sapiens) (UniProt P00918). The experiment in a line: CAII small-molecule binders, profiling panel, biochemical, small-molecule microarray, Alexa647-labelled CAII (AID 1122). To be noted: CAII-A647 binding fluorescence, higher = more signal.
Assay [15] in a line: COS7 lysate on small-molecule microarray, probe aHis, 635 nm (AID 1123).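 Note: z-score combines 667nm fluorescence intensity with signal-to-noise per printed compound spot.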 To be noted: COS7 cell lysate, fluorescence, higher = more signal.
A short description of assay [16]: compound binding in COS7 lysate, probe aLAP1, primary screen, cell lysate, small-molecule microarray (AID 1124).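 Note: lysate comes from COS7 cells expressing LAP1 and is applied at 0.3 µg/mL; score merges spot fluorescence near 667 nm with signal-to-noise over triplicate slides.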 The note with it: probe aLAP1, fluorescence, higher = more signal.
A further assay relates to Sam68 (KHDRBS1). The experiment in a line: Sam68 small-molecule binders, primary screen, biochemical, small-molecule microarray, 635 nm fluorescence (AID 1125).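 Note: score merges 667 nm channel intensity with signal to noise over triplicate slides.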 To be noted: small-molecule microarray binding, higher = more signal.
Assay [17] deals with Chordin-like protein 2 (CHRDL2). The experiment in a line: CHRDL2 small-molecule binders, primary screen, biochemical, small-molecule microarray, 635 nm fluorescence (AID 1126).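 Note: printed compound slides probed with Chrdl2 protein at 4 µg/mL for 1 h at 4 C; score merges 667 nm emission intensity with signal to noise over three replicate slides.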 To be noted: small-molecule microarray binding, fluorescence 635 nm; higher = more signal.
Assay [18] concerns the target Concanavalin-A (Canavalia ensiformis) (UniProt P02866). Briefly: ConA small-molecule binders, primary screen, artefact control for SMM control protein annotation, biochemical, small-molecule microarray, Alexa647 label, 635 nm (AID 1127).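 Note: z combines 667 nm emission intensity with signal-to-noise across three replicate slides.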 To be noted: ConA-A647 binding fluorescence, higher = more signal.

Albumin (Bos taurus), sequence (P02769 whole entry, looked up): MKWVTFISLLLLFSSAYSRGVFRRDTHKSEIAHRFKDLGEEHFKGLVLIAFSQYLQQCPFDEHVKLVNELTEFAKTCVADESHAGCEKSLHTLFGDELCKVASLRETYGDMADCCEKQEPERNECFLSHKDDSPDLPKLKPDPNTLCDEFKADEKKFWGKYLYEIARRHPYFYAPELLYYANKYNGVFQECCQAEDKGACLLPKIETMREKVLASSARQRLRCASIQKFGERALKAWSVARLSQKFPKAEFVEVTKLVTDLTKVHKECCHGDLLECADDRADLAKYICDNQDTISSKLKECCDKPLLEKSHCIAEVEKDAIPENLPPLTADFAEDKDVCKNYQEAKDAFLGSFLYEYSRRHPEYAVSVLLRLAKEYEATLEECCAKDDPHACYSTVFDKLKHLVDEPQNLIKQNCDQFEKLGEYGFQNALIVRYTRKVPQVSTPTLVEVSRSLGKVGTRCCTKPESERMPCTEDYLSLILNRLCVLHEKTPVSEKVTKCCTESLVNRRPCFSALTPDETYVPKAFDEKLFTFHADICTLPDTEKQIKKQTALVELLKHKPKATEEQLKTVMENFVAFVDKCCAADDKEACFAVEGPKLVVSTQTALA
Alpha-bungarotoxin (Bungarus multicinctus), sequence (P60615 whole entry, looked up): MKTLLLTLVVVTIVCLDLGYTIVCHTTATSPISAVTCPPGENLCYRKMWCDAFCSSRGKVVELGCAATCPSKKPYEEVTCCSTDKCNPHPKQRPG
Torsin-1A-interacting protein 1 (Homo sapiens), sequence (Q5JTV8 whole entry, looked up): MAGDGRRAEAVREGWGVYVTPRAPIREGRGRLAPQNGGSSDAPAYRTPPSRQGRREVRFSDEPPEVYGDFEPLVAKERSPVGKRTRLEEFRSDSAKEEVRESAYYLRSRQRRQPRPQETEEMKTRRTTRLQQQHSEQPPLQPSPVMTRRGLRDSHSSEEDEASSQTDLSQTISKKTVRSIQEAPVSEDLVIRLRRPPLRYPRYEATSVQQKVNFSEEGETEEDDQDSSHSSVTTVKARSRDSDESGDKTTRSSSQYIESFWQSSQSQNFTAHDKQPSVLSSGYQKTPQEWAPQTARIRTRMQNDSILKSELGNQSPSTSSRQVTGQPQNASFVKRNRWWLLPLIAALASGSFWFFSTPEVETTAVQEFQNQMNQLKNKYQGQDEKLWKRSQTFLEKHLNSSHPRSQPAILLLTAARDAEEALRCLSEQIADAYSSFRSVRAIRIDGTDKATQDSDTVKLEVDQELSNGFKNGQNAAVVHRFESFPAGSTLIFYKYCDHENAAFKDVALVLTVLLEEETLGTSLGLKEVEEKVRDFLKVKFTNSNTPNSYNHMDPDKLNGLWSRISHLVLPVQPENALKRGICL
Concanavalin-A (Canavalia ensiformis), sequence (P02866 whole entry, looked up): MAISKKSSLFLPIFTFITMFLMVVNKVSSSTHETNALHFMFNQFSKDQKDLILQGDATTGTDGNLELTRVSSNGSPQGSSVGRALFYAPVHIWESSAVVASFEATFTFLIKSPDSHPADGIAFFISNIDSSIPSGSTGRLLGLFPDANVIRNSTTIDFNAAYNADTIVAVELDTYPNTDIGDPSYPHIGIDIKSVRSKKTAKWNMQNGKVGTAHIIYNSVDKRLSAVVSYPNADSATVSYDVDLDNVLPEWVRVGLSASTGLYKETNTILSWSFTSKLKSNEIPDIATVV
Left-right determination factor 2 (Homo sapiens), sequence (O00292 whole entry, looked up): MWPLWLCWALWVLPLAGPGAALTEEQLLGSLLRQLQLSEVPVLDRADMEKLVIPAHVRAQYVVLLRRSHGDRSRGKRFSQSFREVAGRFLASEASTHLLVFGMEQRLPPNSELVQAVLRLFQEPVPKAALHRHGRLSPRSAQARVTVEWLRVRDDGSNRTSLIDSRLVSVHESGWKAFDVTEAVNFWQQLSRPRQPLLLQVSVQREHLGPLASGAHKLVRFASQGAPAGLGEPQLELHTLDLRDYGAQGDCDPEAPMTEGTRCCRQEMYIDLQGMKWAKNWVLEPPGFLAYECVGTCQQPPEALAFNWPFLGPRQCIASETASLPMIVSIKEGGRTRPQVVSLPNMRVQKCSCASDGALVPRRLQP

`COC(=O)[C@@]1(Cc2ccc(F)cc2)[C@H]2c3cc(C(=O)N(C)C)n(Cc4ccc(O)c(OC)c4)c3C[C@H]2CN1C(=O)c1ccccc1`: the composite z-score in [1] is 0.347; in assay [3], -0.0182; in assay [4] it was 1.17; in assay [5] it was -0.0337; in [6] it was 0.0776; in [7], 0.207. In addition, the composite z-score in [8] is -0.186; in [9] it was -0.105; in assay [10] it was 0.412; in the assay with Albumin (Bos taurus), 0.862; in [12] it was 0.416; in [13], -0.127. The composite z-score in [14] was 0.659; in assay [15], 1.08; in [16], -0.0606; in the assay on Sam68 (KHDRBS1) it was 0.607; in assay [17], -0.109; in assay [18], 0.862. Further, the z-score in assay [2] was -1.05. For the same compound, the composite Z-score in [11] was -0.136 (inactive).
On to `CC1CC/C=C\[C@H]2OC34C=CCN(CCN5CCOCC5)C(=O)[C@H]3N(C(C)CO)C(=O)[C@@H]4C2C(=O)O1` (stereo not given in full), for which the composite z-score in [1] was 0.523; in assay [3], -0.536; in assay [4], -0.666; in assay [5], -1.4; in assay [6], -0.199; in [7] it was 0.147. Further, the composite z-score in assay [8] was -0.373; in [9], -0.719; in assay [10], -0.807; in the assay with Albumin (Bos taurus) it was -0.712; in [12], -0.129; in assay [13], -0.0741. The composite z-score in [14] is 0.738; in [15] it was 1.57; in assay [16], -0.221; in the assay on Sam68 (KHDRBS1) it was 0.19; in [17], -0.231; in [18], -0.371. Also, the z-score in assay [2] was -0.91. In assay [11], the composite Z-score was 0.117 (inactive).
With `C[C@@H]1ON(c2ccc(I)cc2)[C@H](c2ccc(OC(=O)OC(C)(C)C)cc2)[C@H]1C(=O)N1C(=O)OC[C@H]1Cc1ccccc1`, the composite z-score in assay [1] was 1.15; in assay [3], 0.628; in assay [4], 0.501; in assay [5] it was -0.502; in assay [6], -0.241; in assay [7] it was -0.0431. Moreover, the composite z-score in assay [8] was -0.321; in assay [9], 0.362; in [10], 0.943; with Albumin (Bos taurus), 0.578; in assay [12], -0.0043; in [13], -0.14. In addition, the composite z-score in assay [14] is 0.574; in assay [15] it was 0.527; in assay [16], -0.36; in the assay on Sam68 (KHDRBS1) it was 1.15; in assay [17], 0.376; in assay [18], 1.09. For the same compound, the z-score in assay [2] is -1.12. In addition, in [11], the composite Z-score is 0.0054 (inactive).
For the compound `CC(C)c1ccc(NN2C(C(O)Cc3ccccc3)C=CC3C(=O)N(c4ccccc4)C(=O)C32)cc1` (stereo not given), the composite z-score in [1] was 1.33; in [3], 0.126; in assay [4] it was 2.05; in [5], 0.744; in assay [6], -0.0819; in assay [7] it was 0.23. Moreover, the composite z-score in assay [8] amounted to 1.53; in [9], 0.98; in assay [10], 1.06; with Albumin (Bos taurus) it was 0.999; in assay [12] it was 0.428; in assay [13] it was 0.0383. Besides, the composite z-score in assay [14] is 0.751; in assay [15], 2.65; in assay [16] it was 0.0643; with Sam68 (KHDRBS1) it was 1.31; in [17], -0.209; in [18], 1.14. The z-score in assay [2] was determined as 0.843. For the same compound, the composite Z-score in assay [11] is 0.221 (inactive).
On to `COCCOC(=O)N1C(=O)[C@@]2(c3cc(C#Cc4ccc(OC)cc4)ccc31)[C@H](C(=O)NC[C@H](O)c1ccccc1)[C@H]1C(=O)O[C@H](c3ccccc3)[C@H](c3ccccc3)N1[C@@H]2c1ccc(OCCO)cc1`, for which the composite z-score in assay [1] is 1.42; in [3], 0.46; in [4], 1.16; in [5], -0.0063; in assay [6], 0.0031; in [7] it was 0.0469. In addition, the composite z-score in assay [8] was 0.371; in [9] it was 1.14; in assay [10] it was 1.53; in the assay with Albumin (Bos taurus), 0.101; in [12] it was 0.0397; in [13], -0.146. Moreover, the composite z-score in [14] amounted to 0.441; in assay [15], 1.72; in assay [16] it was 0.313; in the assay on Sam68 (KHDRBS1) it was 1.3; in assay [17] it was 0.195; in [18] it was 1.09. Besides, the z-score in assay [2] is -1.52. Also, in assay [11], the composite Z-score was -0.014 (inactive).
Consider `COCCOC(=O)N1C(=O)[C@@]2(c3cc(C#CCCO)ccc31)[C@H](C(=O)N1CCCCCCC1)[C@H]1C(=O)O[C@H](c3ccccc3)[C@H](c3ccccc3)N1[C@@H]2c1ccccc1OCCO`, for which the composite z-score came to 1.4 in [1]; 1.18 in assay [3]; 2.73 in assay [4]; 1.5 in assay [5]; 0.993 in assay [6]; 2.38 in [7]. Also, the composite z-score in [8] was 2.99; in [9], 3.19; in [10], 1.85; with Albumin (Bos taurus), 0.951; in [12], 1.46; in assay [13], 0.662. In addition, the composite z-score turned out to be 0.599 in assay [14]; 2.89 in assay [15]; 0.359 in assay [16]; 1.32 in the assay with Sam68 (KHDRBS1); 1.14 in assay [17]; 1.09 in assay [18]. The z-score in [2] was -1.79. Also, in assay [11], the composite Z-score was 3.51 (inactive).
